Out of some 360,000 compounds screened, about 690 (0.19%) were called active.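 How the source made its calls: active means fluorescence ratio to DMSO below 75%, the collection mean minus 3 SD; inconclusive means too few cells collected in the well; inactive means the rest.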 The sample as a whole holds a higher share of actives than the screen did.
target: ATP-binding cassette sub-family B member 6 (Homo sapiens) (UniProt Q9NP58); experiment: ABCB6 transporter inhibitors, primary screen, K562-ABCB6 cells, flow cytometry, MLPCN library (AID 602162); conditions: K562-ABCB6 porphyrin accumulation, 1 h, at 10 µM, hits give low values;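 further: signal is porphyrin accumulated inside mitochondria; 100% equals median channel fluorescence of DMSO control wells; lower ratio means ABCB6 inhibition with less porphyrin fluorescence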
Sequence (Q9NP58 whole entry, looked up): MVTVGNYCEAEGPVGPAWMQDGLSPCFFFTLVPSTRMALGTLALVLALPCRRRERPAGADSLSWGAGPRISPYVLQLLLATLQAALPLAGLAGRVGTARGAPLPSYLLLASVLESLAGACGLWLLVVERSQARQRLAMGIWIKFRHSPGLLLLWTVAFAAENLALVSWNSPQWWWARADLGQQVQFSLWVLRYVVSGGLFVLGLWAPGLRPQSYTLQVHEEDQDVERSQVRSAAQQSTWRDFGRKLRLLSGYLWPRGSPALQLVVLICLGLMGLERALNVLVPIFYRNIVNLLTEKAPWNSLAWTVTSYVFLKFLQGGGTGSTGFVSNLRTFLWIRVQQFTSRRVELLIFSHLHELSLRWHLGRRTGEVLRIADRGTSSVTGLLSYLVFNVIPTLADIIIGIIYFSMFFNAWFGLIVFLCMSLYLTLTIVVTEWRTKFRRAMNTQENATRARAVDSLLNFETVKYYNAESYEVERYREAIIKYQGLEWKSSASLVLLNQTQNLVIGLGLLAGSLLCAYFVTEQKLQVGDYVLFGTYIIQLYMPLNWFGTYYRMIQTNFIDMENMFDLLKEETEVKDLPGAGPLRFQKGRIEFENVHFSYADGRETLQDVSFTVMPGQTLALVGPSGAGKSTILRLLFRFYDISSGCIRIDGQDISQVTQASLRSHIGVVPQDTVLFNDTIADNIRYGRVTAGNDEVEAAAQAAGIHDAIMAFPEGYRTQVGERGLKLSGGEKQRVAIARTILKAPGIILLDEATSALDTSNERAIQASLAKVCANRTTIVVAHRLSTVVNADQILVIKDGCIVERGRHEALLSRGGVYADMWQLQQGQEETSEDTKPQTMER

Row | SMILES | fluorescence ratio to DMSO
1 | CC(C)(C)C1CCC(C(=O)NCC(c2cccs2)N2CCOCC2)CC1 (stereo not given) | 98% (inactive)
2 | C=C1CCN([C@H](C(=O)NCc2cc(OC)c(OC)c(OC)c2)C(C)C)S(=O)(=O)c2ccccc21 | 97% (inactive)
3 | CCOC(=O)Cc1csc(NC(=O)CN(C)S(=O)(=O)c2ccc3c(c2)CCC(=O)N3)n1 | 98% (inactive)
4 | Cc1ccc(C(=O)Nc2ccccc2-c2ccccc2)cc1S(=O)(=O)Nc1ccccc1 | 99% (inactive)
5 | COc1cc2[nH]c(=S)n(Cc3ccc(F)cc3)c(=O)c2cc1OC | 72% (active)
6 | CC(C)(C)Cc1c(C2CCCCC2)nc2ccc(Br)cn12 | 101% (inactive)
7 | CCOC(=O)c1cc(-c2sc(NC(=O)c3ccccc3)nc2C)n(-c2ccc(Br)cc2)n1 | 90% (inactive)
8 | N#CCCN1CCN(S(=O)(=O)c2ccc(S(=O)(=O)NC3CCCCC3)cc2)CC1 | 96% (inactive)
9 | CC1CCCCC1NC(=O)NC(=O)COC(=O)C1=NN(c2ccccc2)C(=O)CC1 (stereo not given) | 102% (inactive)
10 | COC(=O)CNC(=O)c1cc(-c2ccncc2)nc2ccccc12 | 70% (active)
11 | CC1CCCC(NC(=O)c2cc(-c3ccncc3)nc3ccccc23)C1C (stereo not given) | 96% (inactive)
12 | Cc1nn(-c2ccccc2)c2[nH]c(C(F)(F)F)cc(=O)c12 | 87% (inactive)
13 | O=C(COc1nsnc1N1CCOCC1)Nc1ccccc1Cl | 95% (inactive)
14 | Cc1ccc(CNC(=O)c2ccc(CS(=O)Cc3cccc(Cl)c3)o2)cc1 (stereo not given) | 102% (inactive)
15 | Cc1ccc2[nH]c3c(=O)n(CC(=O)NCCc4ccc(Cl)cc4)ncc3c2c1 | 96% (inactive)
16 | CCCOC(=O)C1=C(C)NC2=C(C(=O)C(C(=O)OC)C(C)C2)C1c1ccc(N(C)C)cc1 (stereo not given) | 72% (active)
17 | CC(C)C(=O)NCC(c1cccs1)S(=O)(=O)c1ccc(F)cc1 (stereo not given) | 11% (active)
18 | CCC(=O)N1CCCC1(C)C(=O)Nc1ccc2c(c1)CCN2C(C)=O (stereo not given) | 72% (active)
19 | CS(=O)(=O)N(CC(=O)N1CCN(c2ccc(F)cc2)CC1)C1CCCCC1 | 94% (inactive)
20 | CS(=O)(=O)N(CC(=O)N1CCc2ccccc2C1)c1ccc(Br)cc1 | 95% (inactive)
21 | CCn1c(SCC(=O)Nc2ccc3c(c2)OCCO3)nnc1C(C)C | 88% (inactive)
22 | C=CCN1CC(C)/C(=N\O)CC1C (stereo not given) | 88% (inactive)
23 | COc1ccccc1NC(=O)c1ccc(N2CC3CC(C2)c2cccc(=O)n2C3)c(NC(=O)c2cccnc2)c1 (stereo not given) | 100% (inactive)
24 | C=CCn1c(SCC(=O)NC(=O)Cc2ccccc2)nc2ccccc2c1=O | 99% (inactive)

Row | SMILES | fluorescence ratio to DMSO
25 | O=C(CC(c1ccccc1)c1cc(Cl)ccc1O)NCCN1CCOCC1 (stereo not given) | 91% (inactive)
26 | COc1cc(NS(=O)(=O)c2ccc(NC(=O)c3ccc(S(=O)(=O)N4CCCCC4)cc3)cc2)ncn1 | 102% (inactive)
27 | CCS(=O)(=O)N1CCC(N2CCN(c3ccccc3)CC2)CC1 | 70% (active)
28 | COc1ccc(CCNS(=O)(=O)c2ccc(C(=O)NCc3ccco3)cc2)cc1OC | 100% (inactive)
29 | ON=C1/C(=N\O)CC2(C/C1=N/O)OCCO2 | 103% (inactive)
30 | COc1ccc(CCNC2=C(Cl)C(=O)N(Cc3ccccc3)C2=O)cc1OC | 73% (active)
31 | N#Cc1cccc(NC(=O)C2CCCN(C(=O)c3ccc(Cl)cc3)C2)c1 (stereo not given) | 104% (inactive)
32 | CC1Sc2ccc(S(=O)(=O)CCC(=O)NCc3ccccc3Cl)cc2NC1=O (stereo not given) | 93% (inactive)
33 | CCC(C)NC(=O)CN(C1CCCCC1)S(C)(=O)=O (stereo not given) | 98% (inactive)
34 | CCCNS(=O)(=O)c1ccc2c(c1)CCCN2C(C)=O | 75% (inactive)
35 | CC1CCN(S(=O)(=O)c2nnc(NC(=O)COc3ccccc3F)s2)CC1 | 100% (inactive)
36 | COc1ccc(C(=O)NC2CC2)cc1OC1CCN(C/C=C/c2ccccc2)CC1 | 95% (inactive)
37 | CCCCn1nc(C(=O)N2CCc3ccccc32)c2ccccc2c1=O | 102% (inactive)
38 | O=C(Cc1cccs1)NCc1cccc(C(F)(F)F)c1 | 68% (active)
39 | Cc1ccc(SCC(=O)Nc2nncs2)cc1 | 99% (inactive)
40 | CN(Cc1ccccc1)C(=O)CCC1CCN(C(=O)c2ccco2)CC1 | 90% (inactive)
41 | COc1cccc(NC(=O)CS(=O)(=O)c2cn(CC(=O)N3CCOCC3)c3ccccc23)c1 | 97% (inactive)
42 | COc1ccccc1N1CCN(C(=O)c2cc(=O)c3cc(C)cc(C)c3o2)CC1 | 101% (inactive)
43 | COc1ccc(CCNC(=O)CN(c2ccccc2)S(C)(=O)=O)cc1OC | 95% (inactive)
44 | COc1ccccc1C(=O)c1ccccc1C(=O)c1ccccc1 | 102% (inactive)
45 | CC(C(=O)Nc1ccc(F)c(F)c1F)N1CCCCCC1 (stereo not given) | 74% (active)
46 | COc1ccc(CNC(=O)COC(=O)c2c(C)nn(-c3ccccc3)c2C)cc1OC | 98% (inactive)
47 | Cc1cc(Cl)ccc1OCCCC(=O)NCc1ccccn1 | 89% (inactive)
48 | COCCNC(=O)C(OC(=O)c1cccs1)c1ccc(F)cc1 (stereo not given) | 100% (inactive)

Row | SMILES | fluorescence ratio to DMSO
49 | O=C(c1cnn2ccccc12)N1CCc2ccccc21 | 103% (inactive)
50 | O=C1COc2ccc(S(=O)(=O)NCCc3ccc(Cl)cc3)cc2N1 | 93% (inactive)
51 | Cc1cccc(OCCNC(=O)CSc2ccc(C(F)(F)F)cc2[N+](=O)[O-])c1 | 98% (inactive)
52 | COCCNc1cc(-c2ccccc2)nc2cc(-c3cccc(F)c3)nn12 | 97% (inactive)
53 | COC(=O)c1cc(NC(=O)CN2CCC(C(N)=O)(N3CCCCC3)CC2)cc(C(=O)OC)c1 | 104% (inactive)
54 | COc1cccc(N(CC(=O)NCCSc2ccccn2)S(C)(=O)=O)c1 | 99% (inactive)
55 | CCCOc1ccc(C(=O)C(CCC(CNCC)C(=O)c2ccc(OCCC)cc2)CNCC)cc1 (stereo not given) | 94% (inactive)
56 | O=C(NCCSc1ncc(-c2ccccc2)[nH]1)c1ccco1 | 74% (active)
57 | O=C(CS(=O)(=O)Cc1ccccc1)Nc1cccnc1 | 93% (inactive)
58 | COc1ccc(CN2C(=O)CC(Cc3ccc(C)cc3)C2=O)cc1OC (stereo not given) | 97% (inactive)
59 | O=C1NC2(CCCCCC2)C(=O)N1CCS(=O)(=O)Oc1ccccc1 | 96% (inactive)
60 | CC(=O)c1cccc(NC(=O)CN2C(=O)c3cccnc3Oc3ccc(Cl)cc32)c1 | 114% (inactive)
61 | CCOc1ccc(S(=O)(=O)NCCC(=O)N2CCCCCCC2)cc1 | 98% (inactive)
62 | CN(CC(=O)NC(=O)Nc1ccccc1F)Cc1ccccc1 | 97% (inactive)
63 | CC12CCCCC1=CC(=O)CC2 (stereo not given) | 101% (inactive)
64 | Cc1cc(C)c(C(=O)CSc2nc(C)cc(=O)[nH]2)c(C)c1 | 101% (inactive)
65 | CCOC(=O)C1=C(C)NC2=C(C(=O)CC(C)(C)C2)C1c1ccsc1 (stereo not given) | 100% (inactive)
66 | CCn1c(COc2ccccc2)nnc1SCC(=O)Nc1ccc2c(c1)OCCO2 | 73% (active)
67 | COc1ccccc1S(=O)(=O)NCc1ccc(C(=O)N(C)Cc2ccc(F)cc2)cc1 | 92% (inactive)
68 | O=C(CSc1nnc(C2CC2)n1Cc1ccccc1)Nc1cccnc1Cl | 85% (inactive)
69 | Nc1nc(COC(=O)CCC(=O)c2ccc(Cl)cc2)nc(Nc2ccccc2)n1 | 94% (inactive)
70 | O=C(COC(=O)c1cccc(Cl)c1Cl)NC1CCCCCC1 | 93% (inactive)
71 | OCCC1CN(Cc2ccc(Oc3ncccn3)cc2)CCN1CCc1ccccc1 (stereo not given) | 101% (inactive)
72 | CCOC(=O)[C@]12CCC=C1N(Cc1ccco1)C(=O)[C@H](CC(=O)NCc1cccc(C(F)(F)F)c1)C2 | 107% (inactive)

Row | SMILES | fluorescence ratio to DMSO
73 | Cn1ncc2c(Nc3cccc4ccccc34)ncnc21 | 85% (inactive)
74 | O=C(Cc1ccc([N+](=O)[O-])cc1)NCCS(=O)(=O)N1CCN(c2ccccc2)CC1 | 107% (inactive)
75 | O=C(NCCS(=O)(=O)N1CCN(c2ccccc2)CC1)c1ccco1 | 98% (inactive)
76 | COC(=O)c1ccc(C2NC(=O)NC(C)=C2C(=O)N(C)C)cc1 (stereo not given) | 117% (inactive)
77 | COc1ccccc1N1CCN(C(=O)CCS(=O)(=O)c2ccc3c(c2)NC(=O)C(C)S3)CC1 (stereo not given) | 102% (inactive)
78 | OCCC1CN(Cc2cnc(-c3ccccc3)s2)CCN1CCc1ccccc1 (stereo not given) | 73% (active)
79 | COCCCNc1ccn2nc(-c3ccc(CC(C)C)cc3)cc2n1 | 100% (inactive)
80 | COc1cc2[nH]c(=S)n(Cc3ccc(C)o3)c(=O)c2cc1OC | 100% (inactive)
81 | COc1ccc(NC(=O)/C(Cl)=C(/Cl)S(=O)Cc2ccc(C)cc2)cn1 (stereo not given) | 19% (active)
82 | Fc1ccccc1OCCSc1nc2ccccc2o1 | 89% (inactive)
83 | Cc1cccc(NC(=O)c2ccc(OCC(=O)NCc3ccccc3)cc2)c1C | 97% (inactive)
84 | CC(C(=O)Nc1ccccc1-c1ccccc1)N1CCOCC1 (stereo not given) | 104% (inactive)
85 | O=C(Nc1ccccc1Cl)/C(Cl)=C(\Cl)S(=O)c1ccccc1 (stereo not given) | 43% (active)
86 | COC(=O)c1ccc(CSc2ccc(S(=O)(=O)N3CCCCC3)cn2)cc1 | 100% (inactive)
87 | O=c1ccc2cc(S(=O)(=O)N3CCN(c4ccccc4)CC3)ccc2o1 | 98% (inactive)
88 | COc1cc(CN2CCCC(C(=O)c3ccc(SC)cc3)C2)cc(Cl)c1O (stereo not given) | 96% (inactive)
89 | CCOc1ccc2[nH]c3nc(SCC(=O)NC4CCCC4)nnc3c2c1 | 96% (inactive)
90 | O=C1OC(Oc2ccc(Br)cc2)(c2ccccc2)c2ccccc21 (stereo not given) | 93% (inactive)
91 | CCOc1ccc(CCNC(=O)CN2C(=O)NC3(CCc4ccccc43)C2=O)cc1OCC (stereo not given) | 103% (inactive)
92 | CC1(C(=O)NS(=O)(=O)c2ccc3ccccc3c2)CCN1C(=O)C1(c2ccc(Cl)cc2)CCC1 (stereo not given) | 102% (inactive)
93 | Cn1c(=O)c2cc(NC(=O)NCCc3cccs3)ccc2n1Cc1cccc(C(F)(F)F)c1 | 100% (inactive)
94 | CC(=O)Nc1ccccc1C(=O)C(=O)Nc1ccc(F)cc1 | 104% (inactive)
95 | Cc1ccc(SCC(=O)Nc2ncc(C)s2)cc1 | 71% (active)

Reference: PubChem BioAssay AID602162 (NMMLSC, 2011)
